{
  "source": "PubChem BioAssay (NCI)",
  "note": "This is part of a sample that, as a whole, favours compounds with a hit. Of some 83,000 tested, about 20% had one in any assay.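 Single-concentration screen, 48 h exposure, 96-well plates. Endpoint: percent growth. Below 10 = active.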 Unmarked numbers belong to inactive results. Calls of active or inactive are those of the source.",
  "data": [
    {"tested_on": "SF-295 CNS", "experiment": "NCI-60 one-dose screen, 48 h (100 = growth as untreated, 0 = no growth, -100 = all killed)", "settings": "10 µM unless noted", "values": [
      {"compound": "C=CCn1c(SCC(=O)Nc2ccc(C(=O)/C=C/c3ccc(OC)cc3)cc2)nnc1-c1ccccc1", "growth": "90.4%"},
      {"compound": "COc1cc2ncnc(Nc3ccc(F)c(Cl)c3)c2cc1OCC(=O)N1CCN(c2ccc(F)cc2)CC1", "growth": "94.1%"},
      {"compound": "Cc1ccc2nc(Cl)c(Cn3nnnc3SCc3ccccc3)cc2c1", "growth": "88.1%"},
      {"compound": "CN1CCN(CCOc2ccc(-c3cnc4c(-c5ccc(C(F)(F)F)cc5)cnn4c3)cc2)CC1", "growth": "64.4%"},
      {"compound": "C/C(C=O)=C\\c1ccc2c(c1)OCO2", "growth": "104%"},
      {"compound": "Cc1ccc(O)c(NC(=O)c2ccc(CNc3ccnc(C(F)(F)F)c3)cc2)c1", "growth": "17.2%"},
      {"compound": "O=C1/C(=C/c2ccc(C(F)(F)F)cc2)COc2ccc(O)c(O)c21", "growth": "85.8%"},
      {"compound": "O=C(N/N=C/c1ccc(O)cc1O)c1ccc(Nc2ccnc(C(F)(F)F)c2)cc1", "growth": "47.8%"},
      {"compound": "O=c1[nH]c(-c2ccc(Cl)cc2)cn1-c1ccc(-n2cc(-c3ccc(Cl)cc3)[nH]c2=O)cc1", "growth": "101%"},
      {"compound": "CC1O[C@@H]2C[C@@](O)([C@H]1O)n1c3ccccc3c3c4c(c5c6ccccc6n2c5c31)C(=O)NC4=O", "note": "(stereo not given in full)", "growth": "19.2%"},
      {"compound": "COC1=CC(c2ccc[nH]2)=N/C1=C\\c1[nH]c(C)c(CC(=O)OCc2ccccc2)c1C", "growth": "-50.1% (active)"},
      {"compound": "NC(=O)c1ccc(NC(=O)c2oc3ccccc3c2-c2cnn(-c3ccccc3)c2)cc1", "growth": "15.6% [50 µM]"},
      {"compound": "CCOC(=O)N1CCN(S(=O)(=O)c2oc(-c3ccc(Cl)cc3)nc2C#N)CC1", "growth": "102%"},
      {"compound": "Cc1nn(-c2ccccc2)c(N2CCCCC2)c1/C=N/NC(=O)Cn1c(=O)sc2ccccc21", "growth": "56.7%"},
      {"compound": "CN(C)c1ccc(C(=NO)c2ccc(N(C)C)cc2)cc1", "growth": "3.86% (active)"},
      {"compound": "Clc1ccc(-c2nc(-c3c[nH]c4ncccc34)cs2)cc1", "growth": "18.6% [100 µM]"},
      {"compound": "COc1ccc(C(c2cc(OC)c(OC)c(OC)c2)N2CCCC2)cc1", "note": "(stereo not given)", "growth": "69.7%"},
      {"compound": "COc1cccc(C(=O)OCC(O)C(=O)NC23CC4CC(CC(C4)C2)C3)c1", "note": "(stereo not given)", "growth": "95.9%"},
      {"compound": "C=CC(=O)N1CCN(c2ccc3cccc(NC(=O)c4cnc(C)cn4)c3n2)CC1", "growth": "61.5%"},
      {"compound": "CCOC(=O)c1c(C)c2c(n1C)CSc1cc(S(=O)(=O)c3ccccc3)c(=O)[nH]c1-2", "growth": "27.2% [100 µM]"},
      {"compound": "CCCCCCCCNc1cc2c3c(c1)CCCN3CCC2", "growth": "14%"},
      {"compound": "COc1ccc(OC)c(-c2cn3nc(-c4c[nH]c5ccc(Br)cc45)sc3n2)c1", "growth": "54.1%"},
      {"compound": "CS(=O)(=O)Nc1cc(-c2ccc3ncnc(Nc4ccc5c(cnn5Cc5cccnc5)c4)c3c2)cnc1Cl", "growth": "81.8%"},
      {"compound": "C=CCN=C(N)SCCCCCCSC(N)=NCC=C", "growth": "97.3%"},
      {"compound": "COc1cc(C2C3=C(COC3=O)N(CCO)c3cc4c(cc32)OCCO4)cc(OC)c1OC", "note": "(stereo not given)", "growth": "-5.17% (active)"},
      {"compound": "COc1ccc2[nH]cc(-c3nc(-c4cn(C)c5ccncc45)cs3)c2c1", "growth": "76.3%"},
      {"compound": "COc1cccc(NC(=O)c2cccc(C3CCc4c(cc(OC)c(OC)c4OC)O3)c2)c1", "note": "(stereo not given)", "growth": "70.9%"},
      {"compound": "Cn1c(O)c(C(/C=C/c2ccccc2)=Nc2ccccc2N)c(=O)n(C)c1=O", "growth": "105%"},
      {"compound": "CC1=C(C(=O)n2c3ccccc3c3ccccc32)C(c2cccc([N+](=O)[O-])c2)C(C(=O)n2c3ccccc3c3ccccc32)=C(C)N1", "growth": "102%"},
      {"compound": "O=C(O)c1cn(C2CC2)c2cc(N3CCN(C(=O)N/N=C/c4ccccc4)CC3)c(F)cc2c1=O", "growth": "106%"},
      {"compound": "CC1(C)CCC(S(=O)(=O)c2ccc3c(c2)/C(=N\\O)c2cc(S(=O)(=O)N4CCN(c5ccc(F)cc5O)CC4)ccc2-3)CC1", "growth": "-57.1% (active)"},
      {"compound": "Cc1ccc(C)n1/C=C/n1c(C)ccc1C", "growth": "76.9%"},
      {"compound": "CCOC(=O)C(=Cc1cccc(C#N)c1)C(=O)OCC", "growth": "95.9%"},
      {"compound": "COc1cc(-c2nc(NC(C)=O)sc2-c2ccnc(NCCNS(=O)(=O)c3ccccc3)n2)ccc1Cl", "growth": "10.9%"},
      {"compound": "CCN1CCN(CC(=O)Nc2nc3ccc(NCc4ccc(Br)cc4)cc3s2)CC1", "growth": "86.4%"},
      {"compound": "C/C(=N\\Nc1nc(C)cs1)c1cc2ccccc2o1", "growth": "94.7%"},
      {"compound": "COc1ccccc1-n1c(-c2cc(O)ccc2C)cn2c3c(=O)[nH]c(=O)n(C)c3nc12", "growth": "89.8%"},
      {"compound": "N#C/C(=C\\c1ccc(Br)cc1)c1cc2ccccc2[nH]1", "growth": "95.6%"},
      {"compound": "COc1ccc(C2=C/C(=C\\c3ccc(Cl)cc3)C(=O)N2/N=C/c2ccc(Cl)cc2)cc1", "growth": "100%"},
      {"compound": "CC(O)c1ncc(/C=C2\\SC(=S)N(Cc3ccccc3)C2=O)s1", "note": "(stereo not given)", "growth": "102%"}
    ]},
    {"tested_on": "SF-539 CNS", "experiment": "NCI-60 one-dose screen, 48 h (100 = growth as untreated, 0 = no growth, -100 = all killed)", "settings": "10 µM unless noted", "values": [
      {"compound": "C=CCn1c(SCC(=O)Nc2ccc(C(=O)/C=C/c3ccc(OC)cc3)cc2)nnc1-c1ccccc1", "growth": "98.2%"},
      {"compound": "COc1cc2ncnc(Nc3ccc(F)c(Cl)c3)c2cc1OCC(=O)N1CCN(c2ccc(F)cc2)CC1", "growth": "100%"},
      {"compound": "Cc1ccc2nc(Cl)c(Cn3nnnc3SCc3ccccc3)cc2c1", "growth": "94.4%"},
      {"compound": "CN1CCN(CCOc2ccc(-c3cnc4c(-c5ccc(C(F)(F)F)cc5)cnn4c3)cc2)CC1", "growth": "67.6%"},
      {"compound": "C/C(C=O)=C\\c1ccc2c(c1)OCO2", "growth": "106%"},
      {"compound": "Cc1ccc(O)c(NC(=O)c2ccc(CNc3ccnc(C(F)(F)F)c3)cc2)c1", "growth": "35.1%"},
      {"compound": "O=C1/C(=C/c2ccc(C(F)(F)F)cc2)COc2ccc(O)c(O)c21", "growth": "-83.9% (active)"},
      {"compound": "O=C(N/N=C/c1ccc(O)cc1O)c1ccc(Nc2ccnc(C(F)(F)F)c2)cc1", "growth": "27.6%"},
      {"compound": "O=c1[nH]c(-c2ccc(Cl)cc2)cn1-c1ccc(-n2cc(-c3ccc(Cl)cc3)[nH]c2=O)cc1", "growth": "104%"},
      {"compound": "CC1O[C@@H]2C[C@@](O)([C@H]1O)n1c3ccccc3c3c4c(c5c6ccccc6n2c5c31)C(=O)NC4=O", "note": "(stereo not given in full)", "growth": "33.2%"},
      {"compound": "COC1=CC(c2ccc[nH]2)=N/C1=C\\c1[nH]c(C)c(CC(=O)OCc2ccccc2)c1C", "growth": "-4.33% (active)"},
      {"compound": "NC(=O)c1ccc(NC(=O)c2oc3ccccc3c2-c2cnn(-c3ccccc3)c2)cc1", "growth": "-21.7% [50 µM] (active)"},
      {"compound": "CCOC(=O)N1CCN(S(=O)(=O)c2oc(-c3ccc(Cl)cc3)nc2C#N)CC1", "growth": "89%"},
      {"compound": "Cc1nn(-c2ccccc2)c(N2CCCCC2)c1/C=N/NC(=O)Cn1c(=O)sc2ccccc21", "growth": "92.2%"},
      {"compound": "CN(C)c1ccc(C(=NO)c2ccc(N(C)C)cc2)cc1", "growth": "33.7%"},
      {"compound": "Clc1ccc(-c2nc(-c3c[nH]c4ncccc34)cs2)cc1", "growth": "20.6% [100 µM]"},
      {"compound": "COc1ccc(C(c2cc(OC)c(OC)c(OC)c2)N2CCCC2)cc1", "note": "(stereo not given)", "growth": "95.7%"},
      {"compound": "COc1cccc(C(=O)OCC(O)C(=O)NC23CC4CC(CC(C4)C2)C3)c1", "note": "(stereo not given)", "growth": "103%"},
      {"compound": "C=CC(=O)N1CCN(c2ccc3cccc(NC(=O)c4cnc(C)cn4)c3n2)CC1", "growth": "35.1%"},
      {"compound": "CCOC(=O)c1c(C)c2c(n1C)CSc1cc(S(=O)(=O)c3ccccc3)c(=O)[nH]c1-2", "growth": "28.9% [100 µM]"},
      {"compound": "CCCCCCCCNc1cc2c3c(c1)CCCN3CCC2", "growth": "8.74% (active)"},
      {"compound": "COc1ccc(OC)c(-c2cn3nc(-c4c[nH]c5ccc(Br)cc45)sc3n2)c1", "growth": "-12.8% (active)"},
      {"compound": "CS(=O)(=O)Nc1cc(-c2ccc3ncnc(Nc4ccc5c(cnn5Cc5cccnc5)c4)c3c2)cnc1Cl", "growth": "41.4%"},
      {"compound": "C=CCN=C(N)SCCCCCCSC(N)=NCC=C", "growth": "99.6%"},
      {"compound": "COc1cc(C2C3=C(COC3=O)N(CCO)c3cc4c(cc32)OCCO4)cc(OC)c1OC", "note": "(stereo not given)", "growth": "-25.4% (active)"},
      {"compound": "COc1ccc2[nH]cc(-c3nc(-c4cn(C)c5ccncc45)cs3)c2c1", "growth": "-70.6% (active)"},
      {"compound": "COc1cccc(NC(=O)c2cccc(C3CCc4c(cc(OC)c(OC)c4OC)O3)c2)c1", "note": "(stereo not given)", "growth": "92%"},
      {"compound": "Cn1c(O)c(C(/C=C/c2ccccc2)=Nc2ccccc2N)c(=O)n(C)c1=O", "growth": "107%"},
      {"compound": "CC1=C(C(=O)n2c3ccccc3c3ccccc32)C(c2cccc([N+](=O)[O-])c2)C(C(=O)n2c3ccccc3c3ccccc32)=C(C)N1", "growth": "98.6%"},
      {"compound": "O=C(O)c1cn(C2CC2)c2cc(N3CCN(C(=O)N/N=C/c4ccccc4)CC3)c(F)cc2c1=O", "growth": "110%"},
      {"compound": "CC1(C)CCC(S(=O)(=O)c2ccc3c(c2)/C(=N\\O)c2cc(S(=O)(=O)N4CCN(c5ccc(F)cc5O)CC4)ccc2-3)CC1", "growth": "-88.2% (active)"},
      {"compound": "Cc1ccc(C)n1/C=C/n1c(C)ccc1C", "growth": "100%"},
      {"compound": "CCOC(=O)C(=Cc1cccc(C#N)c1)C(=O)OCC", "growth": "62.9%"},
      {"compound": "COc1cc(-c2nc(NC(C)=O)sc2-c2ccnc(NCCNS(=O)(=O)c3ccccc3)n2)ccc1Cl", "growth": "8.69% (active)"},
      {"compound": "CCN1CCN(CC(=O)Nc2nc3ccc(NCc4ccc(Br)cc4)cc3s2)CC1", "growth": "39.2%"},
      {"compound": "C/C(=N\\Nc1nc(C)cs1)c1cc2ccccc2o1", "growth": "94.8%"},
      {"compound": "COc1ccccc1-n1c(-c2cc(O)ccc2C)cn2c3c(=O)[nH]c(=O)n(C)c3nc12", "growth": "72.6%"},
      {"compound": "N#C/C(=C\\c1ccc(Br)cc1)c1cc2ccccc2[nH]1", "growth": "93.3%"},
      {"compound": "COc1ccc(C2=C/C(=C\\c3ccc(Cl)cc3)C(=O)N2/N=C/c2ccc(Cl)cc2)cc1", "growth": "101%"},
      {"compound": "CC(O)c1ncc(/C=C2\\SC(=S)N(Cc3ccccc3)C2=O)s1", "note": "(stereo not given)", "growth": "85%"}
    ]}
  ]
}
